# In publication PMC4336329 (PLoS ONE, 2015):
# Screen size: about 310,000 compounds; about 14,000 (4.5%) showed an effect of 50% or more. Effects have a minus sign here. Many of the other results were omitted from the sample, so strong results are more common in it than they were.
# Biological target: human ether-à-go-go-related gene (hERG) potassium channel (human, UniProt Q12809)
# Experiment: primary screen, population patch clamp on CHO cells stably expressing hERG; higher = less effect of the substance
# 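Further: peak tail current of the secondary pulse compared with the same well before compound.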
# Chain of human ether-à-go-go-related gene (hERG) potassium channel (Q12809 whole entry, looked up): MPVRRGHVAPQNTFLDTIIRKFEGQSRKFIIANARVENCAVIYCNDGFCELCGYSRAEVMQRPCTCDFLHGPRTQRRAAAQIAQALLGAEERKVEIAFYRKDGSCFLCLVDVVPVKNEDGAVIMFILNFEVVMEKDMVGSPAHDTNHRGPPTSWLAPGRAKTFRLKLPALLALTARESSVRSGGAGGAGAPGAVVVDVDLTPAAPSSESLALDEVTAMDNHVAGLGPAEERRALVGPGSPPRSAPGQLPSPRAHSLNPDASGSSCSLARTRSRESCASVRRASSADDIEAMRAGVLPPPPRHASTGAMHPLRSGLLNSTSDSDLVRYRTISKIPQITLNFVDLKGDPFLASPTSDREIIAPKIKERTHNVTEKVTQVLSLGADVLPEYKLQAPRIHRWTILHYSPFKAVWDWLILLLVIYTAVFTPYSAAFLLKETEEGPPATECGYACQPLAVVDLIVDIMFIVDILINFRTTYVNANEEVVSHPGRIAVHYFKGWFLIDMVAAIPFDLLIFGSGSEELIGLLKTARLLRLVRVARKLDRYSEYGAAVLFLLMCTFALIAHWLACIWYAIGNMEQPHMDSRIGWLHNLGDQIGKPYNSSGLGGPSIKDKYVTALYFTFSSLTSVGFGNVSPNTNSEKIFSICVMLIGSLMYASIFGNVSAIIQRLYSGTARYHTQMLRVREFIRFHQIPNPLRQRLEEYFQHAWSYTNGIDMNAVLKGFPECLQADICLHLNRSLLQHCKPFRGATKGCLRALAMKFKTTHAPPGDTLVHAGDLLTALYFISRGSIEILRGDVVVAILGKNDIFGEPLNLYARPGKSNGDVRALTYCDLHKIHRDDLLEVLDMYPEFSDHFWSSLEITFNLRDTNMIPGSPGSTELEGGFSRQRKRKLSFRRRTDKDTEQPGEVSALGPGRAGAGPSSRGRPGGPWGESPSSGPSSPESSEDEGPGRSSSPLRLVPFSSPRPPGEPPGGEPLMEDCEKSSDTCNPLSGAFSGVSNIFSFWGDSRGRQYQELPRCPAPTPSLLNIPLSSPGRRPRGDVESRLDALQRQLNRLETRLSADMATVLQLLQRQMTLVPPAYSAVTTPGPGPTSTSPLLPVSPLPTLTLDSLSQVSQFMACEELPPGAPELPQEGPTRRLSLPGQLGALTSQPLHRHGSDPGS
row,Structure (SMILES),"hERG current change (%, negative = inhibition) at 10uM [%]"
1,Cc1cc(=O)cc(C)n1-c1ccc(F)cc1F,0.384
2,O=C(CSc1nnc(-c2ccco2)n1Cc1ccccc1)NC(=O)NCc1ccccc1,-13.3
3,CCN(CC)CCN(C(=O)c1ccc(S(=O)(=O)N(C)C2CCCCC2)cc1)c1nc2c(C)cccc2s1.Cl,-13.9
4,CCOC(=O)N1CCC(NC(=O)Cc2ccccc2)CC1,15.6
5,Cc1cccc(C(=O)N(CCc2ccccc2)Cc2ccccc2)c1[N+](=O)[O-],4.17
6,CCOc1ccc(/C=N/NC(=O)CN2CCCCCCC2)cc1,-63
7,COc1cc(/C=C2\S/C(=N/S(=O)(=O)c3ccccc3)NC2=O)c([N+](=O)[O-])cc1OC,4.25
8,COc1ccc(CNC(=O)CN(Cc2ccc(Cl)cc2)C(=O)c2csnn2)cc1,-71.7
9,Clc1ccc(-c2ccnc(Oc3ccc4ccccc4c3)n2)cc1,7.34
10,Cc1cc(Cn2nnc3ccccc32)c(O)c(C(C)(C)C)c1,19.3
11,CCCCNC(=S)Nc1ccc(F)cc1,20.6
12,O=C(CCSc1ccccn1)c1ccccc1,8.82
13,COCCn1c(Cc2ccccc2)nnc1SCc1ccc([N+](=O)[O-])cc1,-55
14,COc1cc(CN2CCN(CCCc3ccccc3)C(CCO)C2)cc(OC)c1O (stereo not drawn),-61.5
15,COc1ccc(Cc2nnc(NS(C)(=O)=O)s2)cc1,3.9
16,CC(C)(C)NC(=O)COc1coc(CN2CCN(C(=O)c3ccco3)CC2)cc1=O,20.1
17,Cc1ccc2cc(NC(=O)c3cccc(F)c3)ccc2n1,0.701
18,O=C(Nc1cccc2ncccc12)c1cccnc1,14.5
19,CCC(CC)NCc1ccc2c(c1)c1ccccc1n2CC.O=C(O)C(=O)O,-28.5
20,Cc1ccc([N+](=O)[O-])cc1NC(=O)CSc1nnc(C)n1CC1CCCO1 (stereo not drawn),-14.6
21,CCOC(=O)c1c(NC(=O)CSc2nnc(-c3cccnc3)n2Cc2ccco2)sc(C)c1C,-24.7

row,Structure (SMILES),"hERG current change (%, negative = inhibition) at 10uM [%]"
1,Cc1cc(-c2ccc(C)c(S(=O)(=O)NCc3cccc(Br)c3)c2)on1,-22.2
2,O=C(Nc1cccc(Cl)c1)c1cc(S(=O)(=O)N2CCCCC2)c[nH]1,-9.13
3,COc1ccc(OCc2n(CC(=O)OC3CC(C)CCC3C(C)C)c3ccccc3[n+]2C)cc1.[Cl-] (stereo not drawn),-76.4
4,CCN(CC(=O)NCc1ccc(Cl)cc1)C(=O)COc1ccc(Cl)cc1Br,-67.7
5,CCc1ccc(C(=O)/C=C/NCc2ccc(F)cc2)cc1,-4.74
6,O=C(c1ccccc1OCc1ccc(Cl)cc1)N1CCN(c2ccccn2)CC1,-42.4
7,Cc1ccc(S(=O)(=O)N(C)C)cc1NC(=O)COC(=O)C1CCCC1,3.16
8,C=CCNc1nc(Nc2ccc([N+](=O)[O-])cc2)nc(N2CCCC2)n1,-23.8
9,O=C(NCc1ccccc1F)C1CCCN(S(=O)(=O)c2ccc(-n3cnnn3)cc2)C1 (stereo not drawn),-1.94
10,COc1ccc(N2CCN(C(=O)CN3C(=O)C4CC=CCC4C3=O)CC2)cc1 (stereo not drawn),12.3
11,O=C(c1ccco1)N1CCN(C(=O)c2ccc(CS(=O)c3ccc(F)cc3)o2)CC1 (stereo not drawn),11.8
12,CCN1C(=O)[C@H]2[C@@H](c3ccc(OC)cc3)N3C(=O)CN(CCOC)C(=O)[C@@]3(C)[C@H]2C1=O,-2.75
13,Cc1ccc2[nH]c(=O)c(CN(CCCN(C)C)C(=O)Nc3cccc(Cl)c3)cc2c1,-53.6
14,COc1cccc(Nc2nnc(Cc3cccnc3)c3ccccc23)c1,-75.8
15,O=C(CN(C1CCCCC1)S(=O)(=O)c1ccc(Cl)cc1)NCc1cccnc1,-74.4
16,CC(C)CCN1CCN(Cc2nc3c(s2)CCCC3)CC1CCO (stereo not drawn),-28.2
17,CC(C)OC(=O)CC(=O)CSc1nc2c(c(-c3cccs3)c1C#N)CCC2,-8.89
18,O=C(O)C1=C[C@H](c2coc3ccccc3c2=O)C[C@H](OCCCCO)O1,3.91
19,COCCn1c(SCC(=O)Nc2cc(C(C)(C)C)nn2-c2ccccc2)nc2ccccc2c1=O,-4.39
20,CCn1cc(C(=O)NCCCOC)c(=O)c2cc(S(=O)(=O)N3CCCC3)ccc21,-4.05
21,O=C1CC(C(=O)N2CCOCC2)C2(CCCCC2)O1 (stereo not drawn),17.8

row,Structure (SMILES),"hERG current change (%, negative = inhibition) at 10uM [%]"
1,O=C(O)c1cccc(S(=O)(=O)N2CC=C(c3ccccc3)CC2)c1,-4.64
2,Cn1c(=O)n(CCCOc2ccc(Cl)cc2)c2ccccc21,-13.7
3,N=C1N(/N=C/c2ccccc2)C(=Nc2ccccc2)C(=S)N1c1ccccc1,2.03
4,CCOC(=O)C1CCN(C(=O)C(C)Oc2ccc(Br)cc2)CC1 (stereo not drawn),-16.1
5,CCOc1ccccc1NC(=O)CSc1nnc(-c2ccccn2)n1Cc1ccco1,-67.3
6,Cc1nc2ncnn2c(C)c1CCC(=O)N1CCc2ccccc2C1,-63.4
7,O=S(=O)(NCCOc1ccccc1Cl)c1ccc2oc3ccccc3c2c1,3.52
8,Cc1cc(C(=O)NNC(=O)c2ccc(Cl)cc2)c2ccccc2n1,0.225
9,CCc1ccc(NC(=O)[C@H](NC(=O)[C@@H]2Cc3ccccc3CN2)c2ccccc2)cc1,-55
10,Cc1nn(S(=O)(=O)c2ccccc2)c(C)c1Sc1ccc([N+](=O)[O-])cc1,-6.26
11,Cc1ccc(-c2noc(CCC(=O)NCCN3CCOCC3)n2)cc1,4.65
12,O=[N+]([O-])c1ccc(C(O)CN2CCOCC2)cc1 (stereo not drawn),18.5
13,COCCN(Cc1ccccc1)C(=S)Nc1ccc(OC(F)F)cc1,-69.8
14,Cc1nc2ccc(C(=O)O)cc2c2c1CC(C)S2 (stereo not drawn),-16
15,Cc1nc2ccccc2n1CCOc1ccc([N+](=O)[O-])cc1,-73.8
16,COc1ccc(S(=O)(=O)Nc2ccccc2C)cc1,0.614
17,Cc1ccc(-c2sc(-c3ccccc3)nc2CC(=O)Nc2ccccc2F)cc1,6.09
18,O=C(C1CCN(Cc2cccs2)CC1)N1CCN(Cc2ccc3c(c2)OCO3)CC1.O=C(O)C(=O)O,-14.5
19,O=C(NCCc1ccccc1)C1CCC(=O)N1CCc1ccccc1 (stereo not drawn),8.78
20,COc1ccc(C(=O)Nc2ccc(NC(=O)c3cccs3)cc2)cc1Cl,27.5
21,Cc1cc(C(=O)N/N=C2/CC(C)CC(C)(C)C2)c(C)o1 (stereo not drawn),-8.27

row,Structure (SMILES),"hERG current change (%, negative = inhibition) at 10uM [%]"
1,CCCCOC(=O)CSc1nnc(-c2cc(OC)c(OC)c(OC)c2)o1,-11.9
2,Cc1cc(Cl)ccc1NC(=S)NCCc1ccc(S(N)(=O)=O)cc1,-16.1
3,CC(NC1CCCCC1)C(O)C12CC3CC(CC(C3)C1)C2.Cl (stereo not drawn),-16.4
4,CCOC(=O)N1CCN(C(=O)COc2ccc3c(c2)C(=O)CC2(CCN(C(C)=O)CC2)O3)CC1,-2.13
5,S=C1NC2(CCCCC2)Cc2ccccc21,12.4
6,O=C(N/N=C/c1c(O)n(-c2ccccc2)c(=O)[nH]c1=O)c1ccncc1,16.2
7,COc1cccc(CN2CCC(C(=O)N3CCN(Cc4ccc5c(c4)OCO5)CC3)CC2)c1OC,-39.5
8,O=[N+]([O-])c1cccc(Nc2c3ccccc3nc3ccccc23)c1,-11.5
9,CC(C)CN1CCN(Cc2nc(C(C)C)cs2)CC1CCO (stereo not drawn),1.27
10,CC1CC(NS(=O)(=O)c2cc3c4c(c2)CCN4C(=O)CC3)CC(C)(C)C1 (stereo not drawn),-63.1
11,CCN(Cc1ccncc1)Cc1cn[nH]c1-c1ccc(OC)cc1F,-3.13
12,CCCCc1nnc(NC(=O)CSc2nc(O)c(-c3ccccc3)c(=O)[nH]2)s1,1.48
13,COc1ccc(NC(=O)C2CCCN(CCCc3ccccc3)C2)cc1OCC(C)C.O=C(O)/C=C/C(=O)O (stereo not drawn),-52.1
14,COC(=O)c1c(NC(=O)C2CCC2)sc(C(=O)N(C)C)c1C,4
15,CCN(CC(=O)Nc1ccc(OC)cc1)C(=O)c1cc2c(s1)CCCCC2,16.3
16,CC(C)(C)OC(=O)N1CCC(c2c(C(=O)NCC3CCN(C4CCCC4)C3)cnn2-c2ccccc2)CC1 (stereo not drawn),-35.8
17,Cc1cc(Cl)c(OCCCNCc2ccccc2)c(Br)c1.O=C(O)C(=O)O,-51.8
18,O=C1c2ccccc2C(=O)C12OC2c1ccc(Cl)cc1 (stereo not drawn),6.63
19,COCCn1c(SCC(=O)OCc2ccccc2)nc2c1c(=O)[nH]c(=O)n2C,-25.6
20,O=C(NCc1cccnc1)c1ccc(COc2ccc(Cl)cc2)cc1,-58.6
21,Cc1ccc(-c2csc(NC(=O)C3CC(=O)N(Cc4ccco4)C3)n2)cc1 (stereo not drawn),-25.5
